Inconclusive results are not listed. Entries that show only a call come without a potency. Calls of active or inactive are those of the source. Calls come from the whole dose curve. Residues, ends and D or L forms follow the SMILES beside them.
Test: qHTS assay for small molecule agonists of the p53 signaling pathway (AID 651631); note: nearly all actives have a fitted effect of over 15% in size
Conditions: HCT-116 p53RE-bla reporter, beta-lactamase FRET ratio, 16 h; series mostly up to 73.3 µM
Description: U.S. Tox21 Program National Center for Advancing Translational Sciences [NCATS] NIH Chemical Genomics Center [NCGC] U.S. Environmental Protection Agency [EPA] National Institutes of Environmental Health Sciences [NIEHS] National Toxicology Program [NTP] U.S. Food and Drug Administration [FDA] Tox21 Assay Overview: p53, a tumor suppressor protein, is activated following cellular insult, including DNA damage and other cellular stresses. The activation of p53 regulates cell fate by inducing DNA repair, cell cycle arrest, apoptosis, or cellular senescence. The activation of p53, therefore, is a good indicator of DNA damage and other cellular stresses. The CellSensor p53RE-bla HCT-116 cell line (Invitrogen) contains a stably integrated beta-lactamase reporter gene under control of the p53 response elements. The activation of the reporter gene under culture conditions can be detected by fluorescence intensity. This cell line was used to screen the Tox21 compound library in a 1536-well plate format and to identify agonists that activate the p53 signaling pathway.
Tox21 Assay Protocol Summary: The p53RE-bla cells were dispensed at 4,000 cells/5 ul/well in 1536-well black wall/clear bottom plates using a Multidrop dispenser. After the assay plates were incubated at a 37 C/5% CO2 incubator for 5 hours, 23 nL of compounds dissolved in DMSO, positive controls or DMSO only was transferred to the assay plate by a pin tool. The plates were incubated at 37 C for 16 hours. After 1 uL of LiveBLAzerTM B/G FRET substrate was added using a Flying Reagent Dispenser, the plates were incubated at room temperature for 2 hours, and fluorescence intensity was measured by an Envision plate reader.
Potency is the fitted concentration of half-maximal effect.

| SMILES | Potency |
| --- | --- |
| O=C1CN(/N=C/c2ccc([N+](=O)[O-])o2)C(=O)N1 | inactive |
| O=C(O)c1cc(N=Nc2ccc(S(=O)(=O)Nc3ccccn3)cc2)ccc1O | inactive |
| OCCc1ccccc1 | inactive |
| CCCCCCCCCCCCCCCC(=O)O | inactive |
| CNC[C@H](O)c1cccc(O)c1 | inactive |
| O=C(O)c1[nH]n(-c2ccc(S(=O)(=O)O)cc2)c(=O)c1N=Nc1ccc(S(=O)(=O)O)cc1 | inactive |
| Oc1ccc(/C=C/c2cc(O)cc(O)c2)cc1 | 54.5 µM (active) |
| Nc1ccc(O)c(C(=O)O)c1 | inactive |
| Cc1noc(NS(=O)(=O)c2ccc(N)cc2)c1C | inactive |
| O=c1cc[nH]c(=S)[nH]1 | inactive |
| CCCCC1C(=O)N(c2ccccc2)N(c2ccccc2)C1=O | inactive |
| CCOc1ccc(NC(=O)CC(C)O)cc1 (stereo not given) | inactive |
| COC(=O)[C@H](Cc1ccccc1)NC(=O)[C@@H](N)CC(=O)O (H-Asp-Phe-OMe) | inactive |
| CC(C)(Oc1ccc(C2CC2(Cl)Cl)cc1)C(=O)O (stereo not given) | inactive |
| CC1(C)[C@@H]2CC[C@@]1(C)C(=O)C2 | inactive |
| CCC1(c2ccccc2)C(=O)NCNC1=O | inactive |
| NC(N)=NC(=O)c1nc(Cl)c(N)nc1N | inactive |
| Nc1ccc(S(=O)(=O)c2ccc(N)cc2)cc1 | inactive |
| c1ccc2[nH]ccc2c1 | inactive |
| O=C(c1ccccc1)c1ccccc1 | inactive |

| SMILES | Potency |
| --- | --- |
| NNC(=O)c1ccncc1 | inactive |
| Cn1c(=O)c2[nH]cnc2n(C)c1=O | inactive |
| O=C(O)c1cccc([N+](=O)[O-])c1 | inactive |
| NC(=O)c1cnccn1 | inactive |
| CC(O)CO (stereo not given) | inactive |
| CCCN(CCC)S(=O)(=O)c1ccc(C(=O)O)cc1 | inactive |
| CC(=O)NS(=O)(=O)c1ccc(N)cc1 | inactive |
| NC(=O)NC1NC(=O)NC1=O (stereo not given) | inactive |
| Nc1ccc(C(=O)O)cc1 | inactive |
| Nc1ccc(S(=O)(=O)Nc2nccs2)cc1 | inactive |
| COc1c2occc2cc2ccc(=O)oc12 | inactive |
| C[C@]12C=CC(=O)C=C1CC[C@@H]1[C@@H]2[C@@H](O)C[C@@]2(C)[C@H]1CC[C@]2(O)C(=O)CO | inactive |
| Cc1cc(=O)n(-c2ccccc2)n1C | inactive |
| CC(O)CN(CCN(CC(C)O)CC(C)O)CC(C)O (stereo not given) | inactive |
| Cc1cc(=O)[nH]c(=S)[nH]1 | inactive |
| O=c1ccc2ccccc2o1 | inactive |
| O=C(O)CCCCC(=O)O | inactive |
| CCCC(O)C(CC)CO (stereo not given) | inactive |
| CCCCOC(=O)CC(CC(=O)OCCCC)(OC(C)=O)C(=O)OCCCC | inactive |
| O=S(=O)(O)c1ccc2cc(O)ccc2c1 | inactive |
